{"source": "ChEMBL document CHEMBL2218924", "about": "“A broad activity screen in support of a chemogenomic map for kinase signalling research and drug discovery” (Biochem J, 2013)"}
{"target": "Protein-tyrosine kinase 2-beta (Homo sapiens) (UniProt Q14289)", "sequence (Q14289 whole entry, looked up)": "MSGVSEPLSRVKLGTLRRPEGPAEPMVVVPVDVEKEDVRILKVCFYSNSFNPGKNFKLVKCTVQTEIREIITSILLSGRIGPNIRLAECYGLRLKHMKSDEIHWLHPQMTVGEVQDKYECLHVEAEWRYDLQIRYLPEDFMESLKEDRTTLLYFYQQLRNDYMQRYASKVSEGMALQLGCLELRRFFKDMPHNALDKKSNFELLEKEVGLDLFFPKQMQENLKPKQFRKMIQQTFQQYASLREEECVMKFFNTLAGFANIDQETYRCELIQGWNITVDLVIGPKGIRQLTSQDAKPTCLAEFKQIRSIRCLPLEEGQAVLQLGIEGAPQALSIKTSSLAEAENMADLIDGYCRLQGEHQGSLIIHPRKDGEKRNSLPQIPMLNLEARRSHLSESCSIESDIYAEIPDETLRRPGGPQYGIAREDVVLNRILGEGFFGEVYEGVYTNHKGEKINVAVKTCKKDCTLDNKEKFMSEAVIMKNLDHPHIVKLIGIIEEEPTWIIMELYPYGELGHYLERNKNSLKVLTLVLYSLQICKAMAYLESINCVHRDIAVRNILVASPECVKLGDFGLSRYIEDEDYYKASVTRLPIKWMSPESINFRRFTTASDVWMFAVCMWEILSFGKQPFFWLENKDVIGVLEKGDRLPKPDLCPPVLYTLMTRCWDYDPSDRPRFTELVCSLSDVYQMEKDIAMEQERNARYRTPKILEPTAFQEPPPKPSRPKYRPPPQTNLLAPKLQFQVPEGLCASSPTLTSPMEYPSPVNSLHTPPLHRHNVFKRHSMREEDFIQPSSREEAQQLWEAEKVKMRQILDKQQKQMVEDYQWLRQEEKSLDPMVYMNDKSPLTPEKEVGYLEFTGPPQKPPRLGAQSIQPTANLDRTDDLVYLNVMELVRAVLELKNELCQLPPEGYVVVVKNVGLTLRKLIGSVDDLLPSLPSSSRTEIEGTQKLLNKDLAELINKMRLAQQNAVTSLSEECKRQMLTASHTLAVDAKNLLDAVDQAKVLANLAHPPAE", "settings": "at 1 µM", "units": {"residual activity": "%"}}
{"smiles": "O=c1cc(N2CCOCC2)oc2c(-c3ccccc3)cccc12", "residual activity": 127}
{"smiles": "O=C1Cc2c([nH]c3ccc([N+](=O)[O-])cc23)-c2ccccc2N1", "residual activity": 45}
{"smiles": "NC(=O)c1cccc(-c2cc(Nc3ccc(OC(F)(F)F)cc3)ncn2)c1", "residual activity": 128}
{"smiles": "c1ccc(-c2cnc(Nc3ccc(OCCN4CCCC4)cc3)s2)cc1", "residual activity": 105}
{"smiles": "N#C/C(=C\\c1ccc(O)c(O)c1)C(=O)NCc1ccccc1", "residual activity": 146}
{"smiles": "Oc1cccc(-c2nc(N3CCOCC3)c3oc4ncccc4c3n2)c1", "residual activity": 142}
{"smiles": "COc1cc2c(cc1OC)-c1n[nH]c(Nc3cccc(F)c3)c1C2", "residual activity": 79}
{"smiles": "O=C(Nc1ccc(Cl)cc1)c1ccccc1NCc1ccncc1", "residual activity": 128}
{"smiles": "O=C1NC(=O)C(c2cn(CCCn3ccnc3)c3ccccc23)=C1Nc1ccccc1", "residual activity": 121}
{"smiles": "O=C1C(Cl)=C(N2C(=O)CCC2=O)C(=O)c2ccccc21", "residual activity": 91}
{"smiles": "CC(C)c1nn(-c2c(Cl)cccc2Cl)c2nc(Cc3ccc(OCCO)cc3)[nH]c(=O)c12", "residual activity": 109}
{"smiles": "COc1cc2nccc(Oc3ccc(NC(=O)Nc4cc(C)on4)c(Cl)c3)c2cc1OC", "residual activity": 34}
{"smiles": "O=C(Nc1nc2ccccc2n1CCN1CCOCC1)c1cccc([N+](=O)[O-])c1", "residual activity": 114}
{"smiles": "COc1ccc2c(c1)c(C1=C(c3c[nH]c4ccccc34)C(=O)NC1=O)cn2CCCN(C)C", "residual activity": 116}
{"smiles": "O=C1NC(=O)C(c2c[nH]c3ccccc23)=C1c1c[nH]c2ccccc12", "residual activity": 97}
{"smiles": "COc1ccc(-c2cnc3c(-c4ccsc4)cnn3c2)cc1", "residual activity": 136}
{"smiles": "CCCCc1c(-c2ccc(O)cc2)[nH]c2nccnc12", "residual activity": 54}
{"smiles": "O=C(c1cc2cc(O)ccc2[nH]1)c1cc2cc(O)ccc2[nH]1", "residual activity": 68}
{"target": "Protein-tyrosine kinase 2-beta (Homo sapiens) (UniProt Q14289)", "settings": "at 10 µM", "units": {"residual activity": "%"}}
{"smiles": "O=C1Cc2c([nH]c3ccc([N+](=O)[O-])cc23)-c2ccccc2N1", "residual activity": 38}
{"smiles": "Nc1n[nH]c2nc3ccccc3nc12", "residual activity": 92}
{"smiles": "NC(=O)c1cccc(-c2cc(Nc3ccc(OC(F)(F)F)cc3)ncn2)c1", "residual activity": 95}
{"smiles": "c1ccc(-c2cnc(Nc3ccc(OCCN4CCCC4)cc3)s2)cc1", "residual activity": 43}
{"smiles": "CSc1nc(-c2ccc(F)cc2)c(-c2ccnc(NC(C)c3ccccc3)c2)[nH]1", "note": "(stereo not given)", "residual activity": 85}
{"smiles": "N#C/C(=C\\c1ccc(O)c(O)c1)C(=O)NCc1ccccc1", "residual activity": 101}
{"smiles": "Oc1cccc(-c2nc(N3CCOCC3)c3oc4ncccc4c3n2)c1", "residual activity": 95}
{"smiles": "COc1cc2c(cc1OC)-c1n[nH]c(Nc3cccc(F)c3)c1C2", "residual activity": 32}
{"smiles": "O=C(Nc1ccc(Cl)cc1)c1ccccc1NCc1ccncc1", "residual activity": 74}
{"smiles": "O=C1NC(=O)C(c2cn(CCCn3ccnc3)c3ccccc23)=C1Nc1ccccc1", "residual activity": 81}
{"smiles": "CC(C)c1nn(-c2c(Cl)cccc2Cl)c2nc(Cc3ccc(OCCO)cc3)[nH]c(=O)c12", "residual activity": 99}
{"smiles": "COc1cc2nccc(Oc3ccc(NC(=O)Nc4cc(C)on4)c(Cl)c3)c2cc1OC", "residual activity": 8}
{"smiles": "O=C(Nc1nc2ccccc2n1CCN1CCOCC1)c1cccc([N+](=O)[O-])c1", "residual activity": 86}
{"smiles": "N#C/C(=C1/Nc2ccccc2S1)c1ccnc(NCCc2cccnc2)n1", "residual activity": 58}
{"smiles": "COc1ccc2c(c1)c(C1=C(c3c[nH]c4ccccc34)C(=O)NC1=O)cn2CCCN(C)C", "residual activity": 32}
{"smiles": "O=C1NC(=O)C(c2c[nH]c3ccccc23)=C1c1c[nH]c2ccccc12", "residual activity": 28}
{"smiles": "COc1ccc(-c2cnc3c(-c4ccsc4)cnn3c2)cc1", "residual activity": 94}
{"smiles": "CCCCc1c(-c2ccc(O)cc2)[nH]c2nccnc12", "residual activity": 26}
{"smiles": "O=C(c1cc2cc(O)ccc2[nH]1)c1cc2cc(O)ccc2[nH]1", "residual activity": 20}
{"target": "Receptor-interacting serine/threonine-protein kinase 2 (Homo sapiens) (UniProt O43353)", "sequence (O43353 whole entry)": "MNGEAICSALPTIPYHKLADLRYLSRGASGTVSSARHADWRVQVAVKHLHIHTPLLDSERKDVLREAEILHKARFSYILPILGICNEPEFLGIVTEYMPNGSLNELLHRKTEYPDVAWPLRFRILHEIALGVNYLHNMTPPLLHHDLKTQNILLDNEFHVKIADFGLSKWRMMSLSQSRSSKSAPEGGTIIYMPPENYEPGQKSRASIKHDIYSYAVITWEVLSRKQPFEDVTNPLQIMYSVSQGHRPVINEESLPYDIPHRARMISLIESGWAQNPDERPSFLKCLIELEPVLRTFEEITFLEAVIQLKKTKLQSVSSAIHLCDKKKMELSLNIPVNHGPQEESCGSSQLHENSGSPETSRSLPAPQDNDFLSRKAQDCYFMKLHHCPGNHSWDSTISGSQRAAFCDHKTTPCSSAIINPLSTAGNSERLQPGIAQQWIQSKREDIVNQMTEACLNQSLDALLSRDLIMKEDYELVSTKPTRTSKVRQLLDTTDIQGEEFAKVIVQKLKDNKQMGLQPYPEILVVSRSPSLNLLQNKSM", "settings": "at 1 µM", "units": {"residual activity": "%"}}
{"smiles": "O=C1Cc2c([nH]c3ccc([N+](=O)[O-])cc23)-c2ccccc2N1", "residual activity": 53}
{"smiles": "O=c1c(-c2ccc(F)cc2)c(-c2ccncc2)[nH]n1-c1ccc(Cl)cc1", "residual activity": 47}
{"smiles": "Nc1n[nH]c2nc3ccccc3nc12", "residual activity": 94}
{"smiles": "NC(=O)c1cccc(-c2cc(Nc3ccc(OC(F)(F)F)cc3)ncn2)c1", "residual activity": 93}
{"smiles": "c1ccc(-c2cnc(Nc3ccc(OCCN4CCCC4)cc3)s2)cc1", "residual activity": 43}
{"smiles": "CSc1nc(-c2ccc(F)cc2)c(-c2ccnc(NC(C)c3ccccc3)c2)[nH]1", "note": "(stereo not given)", "residual activity": 75}
{"smiles": "Oc1cccc(-c2nc(N3CCOCC3)c3oc4ncccc4c3n2)c1", "residual activity": 89}
{"smiles": "CCN1/C(=C/C(C)=O)Sc2ccc(OC)cc21", "residual activity": 71}
{"smiles": "COc1cc2c(cc1OC)-c1n[nH]c(Nc3cccc(F)c3)c1C2", "residual activity": 30}
{"smiles": "O=C1NC(=O)C(c2cn(CCCn3ccnc3)c3ccccc23)=C1Nc1ccccc1", "residual activity": 78}
{"smiles": "O=C(NC(NC(=S)Nc1ccc(F)c([N+](=O)[O-])c1)C(Cl)(Cl)Cl)C(c1ccccc1)c1ccccc1", "note": "(stereo not given)", "residual activity": 92}
{"smiles": "O=C1C(Cl)=C(N2C(=O)CCC2=O)C(=O)c2ccccc21", "residual activity": 92}
{"smiles": "CC(C)c1nn(-c2c(Cl)cccc2Cl)c2nc(Cc3ccc(OCCO)cc3)[nH]c(=O)c12", "residual activity": 90}
{"smiles": "COc1cc2nccc(Oc3ccc(NC(=O)Nc4cc(C)on4)c(Cl)c3)c2cc1OC", "residual activity": 21}
{"smiles": "COc1ccc(-c2cnc3c(-c4ccsc4)cnn3c2)cc1", "residual activity": 99}
{"smiles": "CCCCc1c(-c2ccc(O)cc2)[nH]c2nccnc12", "residual activity": 38}
{"smiles": "O=C(c1cc2cc(O)ccc2[nH]1)c1cc2cc(O)ccc2[nH]1", "residual activity": 18}
{"smiles": "Fc1ccc(-c2nc3n(c2-c2ccncc2)CCS3)cc1", "residual activity": 65}
